Assay outcomes as filed in PubChem BioAssay.
This is a sample that favours compounds with a hit; in the whole collection about 1.8% have one here.
MEP2 TOR yeast – alters MEP2-GFP fluorescence in TOR pathway yeast screen | GFP response vs DMSO, % at 10 µM | 330,000 tested, 0.51% active | S. cerevisiae MEP2-GFP strain, flow cytometry GFP, 3 h; 100% = DMSO control level;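 active means GFP response versus DMSO above a set limit, roughly screen mean plus 3 SD, cut at about 180% in these data; inconclusive means fewer than 70 cells counted for a yeast strain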;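 further: median GFP fluorescence of the barcode-gated MEP2-GFP cells per well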
AGP1 TOR yeast – alters AGP1-GFP fluorescence in TOR pathway yeast screen. S. cerevisiae AGP1-GFP multiplex flow cytometry, 3 h; GFP as percent of DMSO wells. GFP response vs DMSO, % at 10 µM. 320,000 tested, 0.02% active. AID 2066;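 active means GFP response relative to DMSO above a set limit, near screen average plus 3 SD, cut at about 150% in these data; inconclusive means fewer than 70 cells counted for the yeast strain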;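 further: median GFP channel fluorescence of the gated AGP1 strain per well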
Myeloid diff MLP – compounds promoting myeloid differentiation | ER-HoxA9 myeloid progenitors, lysozyme-GFP differentiation, flow cytometry | calls only at 10 µM | 360,000 tested, 1% active;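 active means normalized GFP-positive differentiation at or above the plate's own cutoff, the solvent-only control mean plus 3 SD; inconclusive means no clear call, values can overlap the other calls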;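 further: cells exposed to compound for four days before flow analysis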
CIT2-GFP yeast – yeast TOR pathway CIT2-GFP modulation | S. cerevisiae CIT2-GFP strain, flow cytometry, 3 h; 100 means same as DMSO wells | GFP response vs DMSO, % at 10 µM | 320,000 tested, 0.065% active | AID 2029;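 active means GFP response relative to DMSO above a set limit, near the screen mean plus 3 SD, cut at about 150% in these data; inconclusive means Fewer than 70 cells measured for a yeast strain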;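 further: ratio of well median GFP fluorescence to mean of DMSO wells on the plate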
RPL19A-GFP yeast – modulators of TOR pathway RPL19A-GFP in S. cerevisiae; S. cerevisiae RPL19A-GFP strain, flow cytometry, 3 h; active compounds read low; percent response vs DMSO, % at 10 µM; 330,000 tested, 0.3% active; AID 2025;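 active means percent response vs DMSO below 50%; inconclusive means fewer than 70 events counted for the yeast strain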;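 further: median channel GFP fluorescence of the barcoded RPL19A-GFP strain; ratio of sample median GFP to plate DMSO average so 100% = DMSO; lower means less RPL19A-GFP as with rapamycin TOR inhibition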
LAP4 TOR yeast – modulators of TOR pathway LAP4-GFP in S. cerevisiae; S. cerevisiae LAP4-GFP multiplex, flow cytometry GFP, 3 h; median GFP as percent of DMSO wells; AID 2023; 320,000 tested, 0.34% active; GFP response vs DMSO, % at 10 µM;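 active means GFP response vs DMSO above a set limit, about the screen mean plus 3 SD, cut at about 150% in these data; inconclusive means under 70 cell events counted for the yeast strain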
Myeloid diff CP1 – compounds promoting myeloid differentiation; ER-HoxA9 myeloid progenitors, GFP/Mac1 double-positive flow; shares compounds with Myeloid diff MLP; 2,300 tested, 2% active; calls only;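 active means share of green or green-and-red cells above 9 and 9% in run 1 or 4 and 3% in run 2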
GFP autofluor – counter-screen for myeloid differentiation promoters: compound fluorescence | shares compounds with Myeloid diff MLP | ER-HoxA9 myeloid progenitors, no estrogen, GFP autofluorescence flow cytometry; vehicle wells 0%, positive control 100% | fluorescence response, % (no concentration beside the values) | 2,300 tested, 7.4% active;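 active means over 5% cells positive for green fluorescent reporter, or over 2% positive for both it and APC stain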;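 further: range taken on the double positive population between DMSO and positive control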
The depositor's hits bear a star; i = inactive; ? = inconclusive; nt = not tested or not shown; + = active, no number.

SMILES	MEP2 TOR yeast	AGP1 TOR yeast	Myeloid diff MLP	CIT2-GFP yeast	RPL19A-GFP yeast	LAP4 TOR yeast	Myeloid diff CP1	GFP autofluor
COc1ccccc1-n1nnnc1SCC(=O)Nc1ccc(C)c(N)c1	98	101	i	99	102	103	nt	nt
Nc1ccc(-n2ccnc2)cc1	138	103	i	96	100	112	nt	nt
COc1cc(S(=O)(=O)NC2CCCCC2)ccc1F	105	nt	i	108	110	113	nt	nt
CCCCc1c(-c2cccc(OC)c2)ncn1CCc1ccccc1OC	nt	nt	+	nt	nt	nt	i	0
Cc1c(C(=O)NNC(=S)Nc2ccc(S(N)(=O)=O)cc2)oc2ccccc12	100	92	i	93	107	70	i	1
c1ccc(OCCSc2nnc3sc4ccccc4n23)cc1	96	89	i	79	95	127	i	0
COc1ccccc1N(O)C1CC(=O)N(c2ccc(F)cc2)C1=O (stereo unspecified)	101	101	i	nt	101	93	i	0
COc1ccc(NC(=O)c2ccco2)cc1NC(=O)c1ccco1	96	104	i	101	100	101	i	0
CCOc1ccccc1NC(=O)Cn1c(C)cc(COC)c(C#N)c1=O	100	97	i	101	102	98	nt	nt
COc1ccc(CCNC(=O)c2nn(C)cc2Cl)cc1	104	100	+	93	101	96	i	0
Cc1ccc(Sc2ccc(CN3CCCCC3)cc2[N+](=O)[O-])cc1	100	98	i	81	92	116	nt	nt
Cc1cccc(NC(=O)CSc2nnc(-c3ccco3)o2)c1C	107	104	i	103	103	105	nt	nt
CCn1c(=O)c(C(=O)NC(C)c2ccccc2)c(O)c2ccccc21 (stereo unspecified)	103	105	+	105	108	97	i	0
c1ccc(C2=Nc3ccccc3OC2)cc1	112	103	i	126	109	99	i	0
COCCNCCCOc1ccc(C)cc1Br	104	88	i	97	93	88	nt	nt
N#Cc1c(C(F)(F)F)cc(-c2ccc(Cl)c(Cl)c2)nc1SCCN1CCOCC1	103	97	i	94	96	109	nt	nt
O=S(=O)(NCCc1ccncc1)c1ccc(S(=O)(=O)N2CCCCCC2)cc1	96	100	i	93	94	92	nt	nt
Cc1ccc(C(=O)/C=C/c2ccc(-c3ccccc3[N+](=O)[O-])o2)cc1	101	93	nt	101	99	104	i	0
CCCN1CCc2c(sc(NC(=O)c3ccc(S(=O)(=O)N(C)c4ccccc4)cc3)c2C(=O)NC)C1	92	97	+	88	93	101	i	1
C=CCN(C(=O)CCC(=O)Nc1cc(C)on1)C(C(=O)NC1CCCC1)c1ccc(OC)cc1OC (stereo unspecified)	106	103	i	103	102	99	nt	nt
COc1ccc(CC(=O)NNC(=O)c2ccc(SCc3cc(F)ccc3F)c([N+](=O)[O-])c2)cc1	112	105	i	114	103	120	i	0
Cc1ccc2oc(C(=O)N3CCN(Cc4ncccc4C)CC3)c(C)c2c1	119	95	i	nt	105	83	nt	nt
COc1ccc(NC(=O)N(C)[C@H]2C[C@H]3c4[nH]c5ccc(-c6ccc7c(c6)OCO7)cc5c4CCN3C[C@H]2[C@H](C)O)cc1	nt	nt	i	nt	nt	nt	i	0
O=C(COC(=O)c1cnccn1)c1ccc2ccccc2c1	104	97	i	102	98	103	i	0
COc1ccc(-c2nc(NC(=O)C3CC(=O)N(Cc4ccco4)C3)sc2C)cc1 (stereo unspecified)	99	101	i	97	97	100	i	0
SMILES	MEP2 TOR yeast	AGP1 TOR yeast	Myeloid diff MLP	CIT2-GFP yeast	RPL19A-GFP yeast	LAP4 TOR yeast	Myeloid diff CP1	GFP autofluor
Fc1cccc(Nc2ncnc3[nH]ncc23)c1	98	98	i	98	98	96	nt	nt
CCS(=O)(=O)Nc1ccc(-c2cc(-c3ccccc3)c3cc(C)ccc3n2)cc1	87	73	i	92	90	114	i	0
COc1ccc(NC(=O)CN(C)C(=O)CSc2nc3ccccc3s2)cc1	100	106	i	99	98	125	i	0
CN1/C(=C/C=C(C#N)C#N)C(C)(C)c2ccccc21	102	106	i	100	103	97	nt	nt
O=C(NC1CCCCC1)C(c1ccco1)N(Cc1ccco1)C(=O)c1ccco1 (stereo unspecified)	108	110	i	108	104	105	i	0
COc1ccccc1NC(=O)c1ccc2[nH]c(C)c(C)c2c1	108	86	i	103	104	111	nt	nt
CC(C)[C@H](NS(=O)(=O)c1ccccc1)C(=O)OCC(=O)N1N=C(c2ccc(Cl)cc2)CC1c1ccco1 (stereo partly specified)	101	100	i	102	100	87	i	0
O=C(NCC(c1cccs1)N1CCOCC1)c1ccc(OCc2ccccc2)cc1 (stereo unspecified)	99	105	+	97	102	101	i	0
COc1ccc(OCC(=O)Nc2c(C(=O)N3CCN(C)CC3)oc3ccccc23)cc1	105	107	i	103	103	108	nt	nt
COc1ccc(CCNS(=O)(=O)c2cccc(F)c2)cc1OC	101	95	i	99	nt	100	i	0
CCN1/C(=C/c2cc[n+](CCCS(=O)(=O)[O-])c3ccccc23)Sc2ccccc21	119	104	+	128	103	104	i	14*
C#CCOCCOCCOCCNc1nc(N2CCOCC2)nc(N2CCN(C(=O)[C@H]([C@@H](C)CC)n3cc(CCCCN)nn3)CC2)n1	nt	nt	+	nt	nt	nt	i	1
CCOc1ccccc1N1CCN(C(=O)c2ccncc2)CC1	101	92	nt	92	98	93	nt	nt
CCOC(=O)CNS(=O)(=O)c1ccc2c3c(cccc13)C(=O)N2CC	106	120	i	112	101	103	nt	nt
O=C(CCNC(=O)c1ccc(Br)cc1)NC1CCCc2ccccc21 (stereo unspecified)	99	107	+	111	102	105	+	0
